Test results from PubChem BioAssay (NCI).
The panel holds about 83,000 compounds, 20% with a hit somewhere; the sample as a whole holds those more often.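 How to read the values: 0–100, growth inhibition (40 = 60% inhibited); 0, no net growth; -100 to 0, cell death (-40 = 40% of starting cells died; -100 = all dead).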 Values without a mark were called inactive. The source made the active and inactive calls. The calls were made as follows: active = growth percent below 10; inactive = the rest.

Key:
Assay in all cases: NCI-60 one-dose screen, 48 h (100 = growth as untreated, 0 = no growth, -100 = all killed)
Details in all cases: 10 µM unless noted
SR leukemia = tested on: SR leukemia
RPMI-8226 leukemia = tested on: RPMI-8226 leukemia
OVCAR-8 ovarian = tested on: OVCAR-8 ovarian
OVCAR-5 ovarian = tested on: OVCAR-5 ovarian
OVCAR-4 ovarian = tested on: OVCAR-4 ovarian
SK-OV-3 ovarian = tested on: SK-OV-3 ovarian
IGROV1 ovarian = tested on: IGROV1 ovarian
OVCAR-3 ovarian = tested on: OVCAR-3 ovarian
HS 578T breast = tested on: HS 578T breast
NCI/ADR-RES ovarian = tested on: NCI/ADR-RES ovarian
T-47D breast = tested on: T-47D breast
BT-549 breast = tested on: BT-549 breast
MDA-MB-435 melanoma = tested on: MDA-MB-435 melanoma
SW-620 colon = tested on: SW-620 colon
MCF7 breast = tested on: MCF7 breast
HCT-116 colon = tested on: HCT-116 colon
HCC-2998 colon = tested on: HCC-2998 colon
KM12 colon = tested on: KM12 colon

| SMILES | growth (SR leukemia) | growth (RPMI-8226 leukemia) | growth (OVCAR-8 ovarian) | growth (OVCAR-5 ovarian) | growth (OVCAR-4 ovarian) | growth (SK-OV-3 ovarian) | growth (IGROV1 ovarian) | growth (OVCAR-3 ovarian) | growth (HS 578T breast) | growth (NCI/ADR-RES ovarian) | growth (T-47D breast) | growth (BT-549 breast) | growth (MDA-MB-435 melanoma) | growth (SW-620 colon) | growth (MCF7 breast) | growth (HCT-116 colon) | growth (HCC-2998 colon) | growth (KM12 colon) |
| --- | --- | --- | --- | --- | --- | --- | --- | --- | --- | --- | --- | --- | --- | --- | --- | --- | --- | --- |
| Cc1cc(C(=O)Nc2ncc(Cc3cccc(C(F)(F)F)c3)s2)c2ccccc2n1 | 9.35% (active) | 33.9% | 43.4% | 47.7% | 42.4% | 36% | 31.5% | 13.3% | -0.594% (active) | 16.4% | 12.1% | 34.7% | -27.3% (active) | 17.3% | 10.2% | 18% | 25.6% | 15.5% |
| COc1ccc(CN2c3ccccc3Sc3ccccc32)cc1F | 16.9% | 21.2% | 23.7% | 43.1% | 49.2% | 16.8% | 35.5% | -5.46% (active) | 16.9% | 2.82% (active) | 49.7% | 49.9% | -33.5% (active) | 23.8% | 16% | 8.54% (active) | 17.8% | 14% |
| CCOC(=O)c1ccc2c(c1)nc(-c1ccccc1)n2C1CCCCC1 | 62.9% | 63.7% | 89.5% | 117% | 102% | 36.7% | 106% | 108% | 111% | 105% | 66.8% | 93% | 102% | 111% | 93.3% | 63.7% | 91.6% | 95.1% |
| CCSc1oc(-c2ccccc2)nc1[P+](c1ccccc1)(c1ccccc1)c1ccccc1 | 1.17% (active) | -18.9% (active) | 7.86% (active) | 27.6% | 13.1% | -16.1% (active) | 5.02% (active) | 3.17% (active) | 18.4% | 67.4% | 1.87% (active) | -10.9% (active) | 3.45% (active) | 10.8% | 4.96% (active) | 2.27% (active) | 14.5% | -16.2% (active) |
| O=C(c1nn(-c2ccccc2)c2c1CC(NCc1ccc(F)cc1)CC2)N1CCCCC1 (centres undefined) | 94.6% | 110% | 97% | 103% | 99.2% | 103% | 97.7% | 104% | 107% | 93.9% | 93.6% | 84.6% | 98.9% | 110% | 88.1% | 90.5% | 104% | 102% |
| CCOC(=O)C/C(=N\Nc1cc(=O)[nH]c2ccc(Br)cc12)C(=O)OCC | 40.8% | 83.2% | 98.6% | 99.6% | 96.6% | 105% | 82.6% | 100% | 92% | 93.4% | 105% | 96.6% | 101% | 90.4% | 91.9% | 99.7% | 96.9% | 96% |
| O=C(NCCNc1nccc(Nc2ccc(S(=O)(=O)Nc3ccccn3)cc2)n1)c1cccc([N+](=O)[O-])c1 | 84.7% | 96.1% | 104% | 93% | 89.9% | 100% | 106% | 108% | 108% | 104% | 89% | 96.9% | 103% | 102% | 88.5% | 90.4% | 109% | 99% |
| Nc1ncnc2c1C(c1ccc(Br)cc1)c1sc3c(F)cccc3c1O2 (centres undefined) | 85.6% | 100% | 101% | 99.8% | 87.4% | 102% | 81.6% | 103% | 94.8% | 96.1% | 74.9% | 100% | 107% | 94.5% | 55.9% | 95% | 120% | 91.8% |
| CCOC(=O)C1=C(C)NC(=O)NC1c1c(Cl)n(CCCl)c2ccccc12 (centres undefined) | 102% | 77.3% | 96.7% | 101% | 112% | 104% | 103% | 98.5% | 93.1% | 97.1% | 101% | 92% | 101% | 96.8% | 98.7% | 95.1% | 96.3% | 97.4% |
| CC(C)(Sc1cc(C(C)(C)C)c(O)c(C(C)(C)C)c1)Sc1cc(C(C)(C)C)c(OC(=O)CCCC(=O)O)c(C(C)(C)C)c1 | 28.1% | 37.2% | 56.7% | 100% | 67.9% | 91.6% | 57.4% | 44.2% | 80.1% | 78.7% | 36.6% | 64.9% | 60.4% | 43.7% | – | 26.5% | 50.4% | 36.7% |
